Compounds with a hit are over-represented: about 10% of the library has one in this group of screens.
Gal4-VP16 FLuc – Gal4-VP16 reporter inhibition counter-screen; Drosophila S2 Gal4-VP16 UAS-luciferase, luminescence, 20 h; Potency, µM (highest dose often 53.6 µM), without a hit: at the highest dose activity, negative = inhibition, usual class: inhibitors; 3.5% of 310,000 active; AID 2546;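 also: Gal4-VP16 expression switched on by copper sulfate through the metallothionein promoter; % is scaled to controls: 0 for no effect and ±100 for the full control effect; nearly all actives have a fitted effect of over 50% in size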
RORgamma inh – blocks mouse ROR gamma transcriptional activity; 5.4% of 310,000 active; Drosophila S2 Gal4-RORgamma UAS-luciferase reporter, 20 h; P51450; Potency, µM (doses to about 53.6 µM), for inactives: top-dose activity change, negative = inhibition, hits mostly inhibitors; also: % is scaled to controls: 0 for no effect and ±100 for the full control effect; nearly all actives have a fitted effect of over 60% in size
Target sequence (P51450 whole entry, looked up, the tested form may be a part): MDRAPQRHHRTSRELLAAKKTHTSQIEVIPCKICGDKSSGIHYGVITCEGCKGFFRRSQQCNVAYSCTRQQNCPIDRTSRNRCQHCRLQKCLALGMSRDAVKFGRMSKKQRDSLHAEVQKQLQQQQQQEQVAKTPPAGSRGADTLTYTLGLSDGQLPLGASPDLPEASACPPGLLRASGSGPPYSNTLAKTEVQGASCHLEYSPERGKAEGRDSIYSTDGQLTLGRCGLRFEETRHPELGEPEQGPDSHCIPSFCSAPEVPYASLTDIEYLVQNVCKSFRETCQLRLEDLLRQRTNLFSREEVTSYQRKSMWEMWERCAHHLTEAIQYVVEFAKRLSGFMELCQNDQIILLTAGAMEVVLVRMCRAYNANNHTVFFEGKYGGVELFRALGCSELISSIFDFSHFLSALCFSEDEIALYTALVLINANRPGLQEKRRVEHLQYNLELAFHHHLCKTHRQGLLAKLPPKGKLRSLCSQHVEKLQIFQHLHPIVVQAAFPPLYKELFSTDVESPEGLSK
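Using a luciferase readout, inhibitors were identified by reduced reporter activity in Drosophila cells coexpressing a copper-inducible Gal4–ROR gamma fusion and UAS-driven Photinus luciferase, incubated 20 hr after 700 uM copper sulfate.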
ELG1 DNA repair – ELG1-dependent DNA repair inhibition; HEK293T ELG1-luciferase reporter, luminescence, 16 h; DNA damage induced by 5-fluorouridine; Potency, µM (series often up to 46.1 µM), for inactives: top-dose activity change, negative = inhibition, hits mostly inhibitors; 2.3% of 330,000 active; also: % is scaled to controls: 0 for no effect and ±100 for the full control effect; nearly all actives have a fitted effect of over 55% in size
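HEK293T cells expressing luciferase-tagged ELG1 (2,000/well) received 5-Fluorouridine plus compound or DMSO for 16 hr at 37 °C. Luciferase was read by ONE-Glo luminescence after 30 min at room temperature.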
SW480 rerep – inducers of DNA re-replication in SW480 colon cancer cells. SW480 DNA re-replication, Hoechst DNA content imaging, 48 h. Potency, µM (highest dose often 46.1 µM), without a hit: at the highest dose re-replication activation, most hits filed as activators. 1.8% of 340,000 active. AID 624297; also: % of control where 0% means no effect; nearly all actives have a fitted effect of over 55% in size
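Hoechst fluorescence of nuclei (405 nm excitation, 500-530 nm emission) measured by plate-scanning imager after 48 hr compound exposure at 37 C; re-replication scored as increased number of nuclei with elevated intensity.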
MCF10A rereplic – induces DNA re-replication in MCF 10a normal breast cells; MCF 10A DNA re-replication, Hoechst nuclear intensity, 48 h; Potency, µM (doses to about 46.1 µM), for inactives: at the top dose activity, positive = re-replication, actives largely listed as activators; 2.9% of 350,000 active; AID 624296; also: % of control where 0% means no effect; nearly all actives have a fitted effect of over 50% in size
* hit, by the source's call; ? = inconclusive; · = no result shown; [ ] = remark or other dose. Calls follow the shape of the dose curve; as a rule, active = well fitted curve in the direction sought with a large enough effect; inconclusive = small, poorly fitted or top-dose-only effect, or another doubt; inactive = no such curve, though single readings can be large; an effect the other way counts as inactive or inconclusive. Potency is read from the fitted curve at half-maximal effect.

SMILES | Gal4-VP16 FLuc | RORgamma inh | ELG1 DNA repair | SW480 rerep | MCF10A rereplic
Cc1nc2c(c3c1[nH]c1ccccc13)C(O)CC(C)(C)C2 (stereo unspecified) | -9.7% | 36.0% | ? | ? | 18.4µM*
Cc1ccc(S(=O)(=O)N2CCNC(=O)CC2)cc1 | 6.3% | 12.4% | 12.7% | -1.1% | -16.3%
Clc1ccccc1-c1ccc2ncnc(NCCN3CCOCC3)c2c1 | -16.1% | 21.2% | · | · | ·
O=C(CN1C(=O)/C(=C\c2cccc(Cl)c2)Sc2ccccc21)NCCCN1CCOCC1 | -5.5% | -19.7% | 0.0% | ? | 20.6µM*
O=C(Nc1ccccc1)N1CCCC2(CCN(C(=O)c3cccc(F)c3)CC2)C1 | -4.6% | -6.3% | · | · | ·
COc1ccc(COc2ccsc2C(=O)Nc2ccc(Cl)cc2)cc1 | ? | -64.5% | -13.2% | ? | 18.4µM*
Cc1cccc(OCc2nnc(SCC(=O)N(C(C)C)C(C)C)n2Cc2ccco2)c1C | -1.1% | -0.7% | ? | 20.6µM* | ?
COc1ccc(S(=O)(=O)N2CCCCC2)cc1NC(=O)CCC(=O)N1CCC(c2ccccc2)=N1 | · | · | · | -4.7% | 5.9%
CC1(C)Cc2c(C#N)c(N3CCN(C(=O)c4ccccc4Cl)CC3)nc(-c3ccco3)c2CS1 | -6.7% | ? | ? | 9.2µM* | 5.8µM*
C=C(C1=CCN(S(=O)(=O)C(C)(C)C)[C@@H]1CCO)c1ccccc1 | · | · | · | 5.7% | -27.3%
C=CCc1cccc(/C=N/NC(=O)CNc2ccccc2OC)c1O | -1.8% | 1.26µM* | ? | 16.4µM* | ?
COC(=O)c1sc2nc(N3CCCCC3)c3c(c2c1N)CCCC3 | 0.6% | -6.9% | 10.7% | 1.4%[9.22 µM] | 7.08µM*
COc1ccccc1OCCCOc1ccc(/C=C2\SC(=O)NC2=O)cc1OC | 15.3% | 25.9% | -7.6% | -4.0% | ?
CCC(C)(C(=O)NC1CCCCC1)N(Cc1cccs1)C(=O)c1ccc(=O)[nH]c1 (stereo unspecified) | 6.6% | -16.7% | 15.0% | -9.6% | -1.9%
CCC/C=C1\CCCOC(C(=O)NCc2ccccc2)(C(F)(F)F)C1 (stereo unspecified) | -19.0% | -35.6% | · | · | ·
N=c1cc(C2(O)CCCCC2)n2c(nc3ccccc32)s1 | ? | -8.0% | ? | ? | 18.4µM*
O=C(CCc1ccncc1)N1CCCC(Nc2ccc(F)c(F)c2)C1 (stereo unspecified) | 11.8% | 22.7% | -13.9% | -18.9% | 6.3%
O=C(CN1CCCc2ccccc21)N/N=C/c1c(O)ccc2ccccc12 | 0.794µM* | 1.26µM* | 19.9% | ? | ?
O=Cc1ccccc1OCCCOc1cccc2cccnc12 | -28.6% | 2.4% | 23.4% | 95.5% | 18.4µM*
CCCC(NC(=S)NCC1CCCO1)C12CC3CC(CC(C3)C1)C2 (stereo unspecified) | 3.16µM* | 0.447µM* | ? | 28.4% | 7.6%
CCOc1ccc(N/C(C)=C/C(=O)c2ccc3c(c2)OCCO3)cc1 | 0.2% | 19.5% | ? | -2.7% | 2.7%
CCn1c(CCc2ccccc2)nc2ccccc21 | ? | ? | ? | -1.0% | 9.4%
CCC(C)Sc1cccc(-c2nc3cnccn3c2NC2CCCCC2)c1 (stereo unspecified) | · | · | ? | ? | 18.4µM*
FC(F)(F)c1nc(Sc2ncccc2C(F)(F)F)n[nH]1 | -9.3% | -25.0% | -3.0% | -3.3% | -2.3%
O=[N+]([O-])c1ccc(Cn2cc(-c3cccc(C(F)(F)F)c3)nn2)cc1 | -6.6% | -14.7% | -1.2% | -2.1% | 0.3%
SMILES | Gal4-VP16 FLuc | RORgamma inh | ELG1 DNA repair | SW480 rerep | MCF10A rereplic
COc1ccc(C(=O)N/C(N)=N/c2nc3ccccc3o2)cc1 | ? | 8.91µM* | ? | 17.1% | ?
O=C(NCc1ccccn1)c1c(O)c2cccc3c2n(c1=O)CC3 | ? | 2.82µM* | ? | -4.5%[9.22 µM] | 3.1%
COc1ccccc1[C@H]1C(c2ccccc2)=NN(c2ccccc2)[C@@H]1CO | ? | 43.6% | 4.2% | 13µM* | 1.84µM*
COc1ccc(CCNC(=O)Cn2nnc(C(=O)Nc3cc(C)ccc3C)c2N)cc1OC | -5.5% | -0.1% | -17.5% | -4.8% | 0.9%
CCN1CCN(C(=O)Nc2ccccc2OC)CC1 | 1.7% | 7.8% | -4.7% | 3.5% | -2.4%
COc1ccc(CCNc2ncnc3c2[nH]c2cc(OC)c(OC)cc23)cc1OC | ? | ? | ? | 18.4µM* | 18.4µM*
O=C(CCl)NC(Cc1ccccc1)c1ccccc1 (stereo unspecified) | 5.9% | 2.0% | ? | 16.4µM* | ?
COc1ccc2[nH]c(=O)c(CN(Cc3ccco3)C(=O)c3ccccc3)cc2c1 | -2.3% | ? | -1.6% | ? | ?
COc1ccc(CN2CCNC(=O)C2CC(=O)NCCc2c[nH]c3ccccc23)c(OC)c1 (stereo unspecified) | 7.6% | 4.6% | -5.3% | -2.1% | 0.0%
COC(=O)[C@@]12CCCCN1[C@H](c1ccc(-c3ccc4c(c3)OCO4)cc1)[C@H]1C(=O)N(C)C(=O)[C@H]12 | · | · | ? | 1.6% | 3.66µM*
Cc1ccc2nc(N3CC(=O)Nc4ccccc43)nc(-c3ccccc3)c2c1 | ? | ? | -20.8% | 18.4µM* | 3.26µM*
COc1ccc(CC(=O)Nc2nc(-c3ccc(F)c(F)c3)cs2)cc1 | -1.9% | ? | 20.6µM* | ? | ?
Cc1onc(-c2ccccc2Cl)c1C(=O)N1CCCCC1 | 14.4% | -5.1% | -0.1% | -62.7% | -1.7%
O=C(/C=C/c1ccc2ccccc2n1)N1CCN(S(=O)(=O)c2ccccc2F)CC1 | 18.6% | -1.1% | 16.4µM* | 11.2% | ?
CCc1cc2c(=O)c(-c3cscn3)coc2c(CN(C)C)c1O | -3.1% | 19.4% | -22.7% | ? | 10.3µM*
Cc1cc(Br)ccc1NC(=O)CNC(=O)CSc1ncccn1 | · | · | 1.5% | -4.6% | 0.3%
FC(F)Oc1ccc(-n2cc(-c3ccccc3)[n+]3c2CCCCC3)cc1 | -14.5% | 34.7% | 16.4µM* | -10.8% | -2.2%
O=C(N1CCN(c2ccccc2F)CC1)C1(c2cccs2)CCOCC1 | -9.0% | 19.0% | -6.9% | 1.1% | -1.0%
O=c1c2c(nc3c(-c4cccc5ccccc45)c[nH]n13)CCC2 | -7.9% | 3.3% | -0.4% | -6.0% | 11.2µM*
COc1ccccc1N1CCN(/N=C/C=C/c2ccccc2[N+](=O)[O-])CC1 | -18.3% | -17.9% | ? | 8.2% | 5.7%
O=C(NC(=S)N1CCCCCC1)c1ccccc1 | 1.78µM* | 1.41µM* | -3.8% | -8.4% | -28.8%
O=C(NC(=S)Nc1nc2ccc(F)cc2s1)c1ccco1 | 1.78µM* | 0.794µM* | ? | 0.1% | -1.0%

Bioassay records deposited in PubChem by National Center for Advancing Translational Sciences (NCATS).
